PubChem BioAssay (NCI)
Values joined by “and” are separate entries in the source; they are usually repeats but may differ in a detail not shown here. Equal entries are not always repeated. This is part of a sample that, as a whole, favours compounds with a hit. Of some 79,000 tested, about 15% had one in any assay. The source holds several records for some structures; these can differ, active in one and inactive in another. Active and inactive are the calls of the source. Rule as the data show it: active = growth inhibition above about 70%; inactive = the rest.

Assays:
[1] = NCI Yeast Anticancer Drug Screen. Data for the mlh1 strain (AID 171);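 also: 0% = growth of vehicle-treated control cultures of the same strain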; settings: S. cerevisiae mlh1 strain growth inhibition, stronger effect = higher value
Method in brief: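 Compounds are applied to a genetically altered yeast strain, and its growth is compared with that of vehicle-treated cultures to give percent inhibition.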

[2] = NCI Yeast Anticancer Drug Screen. Data for the sgs1 strain (AID 173);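 also: 0% = growth of vehicle-only control cultures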; settings: S. cerevisiae sgs1 mutant, stronger effect = higher value
Method in brief: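 Compounds applied to genetically altered yeast; growth compared with vehicle-treated cultures to give % inhibition.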

[3] = NCI Yeast Anticancer Drug Screen. Data for the mlh1 rad18 strain (AID 175); settings: S. cerevisiae mlh1 rad18 strain growth inhibition, stronger effect = higher value
Method in brief: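 Cells of a genetically altered yeast strain, deficient in DNA damage repair, were treated with compound. Their growth was then compared with that of vehicle-treated cultures to give inhibition.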

[4] = NCI Yeast Anticancer Drug Screen. Data for the rad18 strain (AID 177); settings: S. cerevisiae rad18 mutant growth inhibition, stronger effect = higher value
Method in brief: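 Compounds are applied to a repair-deficient yeast strain, and growth is compared with that of vehicle-treated cultures to give percent inhibition.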

[5] = NCI Yeast Anticancer Drug Screen. Data for the rad52 strain (AID 147);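 also: 0% = growth of vehicle-treated control cultures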; settings: S. cerevisiae rad52 mutant growth inhibition, stronger effect = higher value
Method in brief: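 DNA repair-defective yeast; compound exposure; growth scored against vehicle controls.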

[6] = NCI Yeast Anticancer Drug Screen. Data for the rad50EPP+ strain (AID 151);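 also: 0% = growth of vehicle-treated control cultures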; settings: S. cerevisiae rad50 mutant strain, stronger effect = higher value
Method in brief: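 rad50EPP+ yeast treated with test compounds. Readout: growth vs vehicle control.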

[7] = NCI Yeast Anticancer Drug Screen. Data for the mgt1 strain (AID 153); settings: S. cerevisiae mgt1 mutant growth inhibition, stronger effect = higher value
Method in brief: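 Growth inhibition relative to vehicle controls was scored for the mgt1 yeast strain after compound exposure.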

[8] = NCI Yeast Anticancer Drug Screen. Data for the rad50 strain (AID 155);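 also: 0% = growth of vehicle-only cultures of the same strain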; settings: S. cerevisiae rad50 strain growth inhibition, stronger effect = higher value
Method in brief: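 Vehicle-treated cultures provide the reference for the growth inhibition reported for compound-exposed, repair-deficient yeast.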

[9] = NCI Yeast Anticancer Drug Screen. Data for the mec2-1 strain (AID 157); settings: S. cerevisiae mec2-1 strain, stronger effect = higher value
Method in brief: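 Growth inhibition is read against vehicle-treated controls after compound exposure of the mec2-1 yeast strain, which is defective in DNA damage repair or cell cycle control.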

[10] = NCI Yeast Anticancer Drug Screen. Data for the rad14 strain (AID 159);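 also: 0% = growth of vehicle-treated control cultures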; settings: S. cerevisiae rad14 strain growth inhibition, stronger effect = higher value
Method in brief: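 Inhibition of growth is reported for a repair-deficient yeast mutant following compound treatment, calculated relative to cultures that received vehicle.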

[11] = NCI Yeast Anticancer Drug Screen. Data for the sgs1 mgt1 strain (AID 161);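 also: 0% = growth of cultures given vehicle only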; settings: S. cerevisiae sgs1 mgt1 strain, stronger effect = higher value
Method in brief: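 Yeast cells carrying a defined DNA-repair defect were exposed to test compounds. Growth inhibition was measured relative to vehicle-treated controls.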

[12] = NCI Yeast Anticancer Drug Screen. Data for the CLN2oe strain (AID 163);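 also: 0% = growth of vehicle-only control cultures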; settings: S. cerevisiae CLN2oe strain, stronger effect = higher value
Method in brief: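 Compound-treated yeast; growth vs vehicle ctrl = % inhibition. Genetically altered strain (cell-cycle control).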

[13] = NCI Yeast Anticancer Drug Screen. Data for the cln2 rad14 strain (AID 165);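 also: 0% = growth equal to vehicle treated cultures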; settings: S. cerevisiae cln2 rad14 strain, stronger effect = higher value
Method in brief: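 Growth inhibition, relative to vehicle-treated controls, is the read-out. The test organism is a yeast strain with defined genetic alterations, cln2 rad14.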

[14] = NCI Yeast Anticancer Drug Screen. Data for the bub3 strain (AID 167); settings: S. cerevisiae bub3 mutant strain, stronger effect = higher value
Method in brief: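 Mutant yeast screening strain plus compound; vehicle-treated cultures serve as the 0% inhibition reference.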

[15] = NCI Yeast Anticancer Drug Screen. Data for the wt2 strain (AID 169); settings: S. cerevisiae wt2 strain growth inhibition, stronger effect = higher value
Method in brief: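 Compound exposure of yeast; growth compared with vehicle controls; inhibition reported.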

[16] = NCI Yeast Anticancer Drug Screen. Data for the wt1 strain (AID 149);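 also: 0% = growth of vehicle-treated wt1 cultures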; settings: S. cerevisiae wt1 strain (SPY 50644) growth inhibition, stronger effect = higher value
Method in brief: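 Each compound is tested on wt1 yeast and the loss of growth versus vehicle gives the inhibition value.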

[17] = at 5.0 µM (retest, dose inferred, filed as 0.5)
[18] = at 50.0 µM (retest, dose inferred, filed as 5.0)

Measured: growth inhibition

CC1=CC(=C(c2ccc(N)cc2)c2ccc(N)cc2)C=CC1=N
54% (inactive) and 75% (active): [3]; [18]
inactive: [1]; at 33.0 µM -3% | [2]; at 1.2 µM 11% | [2]; at 3.7 µM 18% | [2]; at 11.0 µM 4% | [2]; at 33.0 µM 11% | [3]; [17] 9% and -3% | [3]; at 50.0 µM 66% and 61.9% | [4]; at 1.2 µM 6% | [4]; at 3.7 µM 4% | [4]; at 11.0 µM -22% | [4]; at 33.0 µM 9%
active: [1]; at 100.0 µM 81% | [2]; at 100.0 µM 77% | [4]; at 100.0 µM 81%

CN(C)C=NC1CCC(C(C)(C)C)CC1 (stereo unspecified)
active: [5]; at 33.0 µM 74% | [5]; at 100.0 µM 99% | [6]; at 100.0 µM 73% | [7]; at 33.0 µM 97% | [7]; at 100.0 µM 99% | [8]; at 33.0 µM 97% | [8]; [18] 97% | [8]; at 50.0 µM 98.8% | [8]; at 100.0 µM 99% | [9]; at 33.0 µM 73% | [9]; [18] 99% | [9]; at 50.0 µM 95.8% | [9]; at 100.0 µM 99% | [10]; at 11.0 µM 75% | [10]; at 33.0 µM 98% | [10]; at 100.0 µM 99% | [11]; [18] 98% | [11]; at 50.0 µM 97.7% | [12]; at 33.0 µM 95% | [12]; at 100.0 µM 99% | [13]; [18] 98% | [13]; at 50.0 µM 98.4% | [14]; at 33.0 µM 94% | [14]; [18] 98% | [14]; at 50.0 µM 97.5% | [14]; at 100.0 µM 99% | [15]; at 33.0 µM 88% | [15]; at 100.0 µM 99% | [1]; at 33.0 µM 94% | [1]; at 100.0 µM 99% | [2]; at 33.0 µM 95% | [2]; at 100.0 µM 99% | [3]; [18] 98% | [3]; at 50.0 µM 98.2% | [4]; at 33.0 µM 93% | [4]; at 100.0 µM 99%
inactive: [5]; at 1.2 µM -5% | [5]; at 3.7 µM 7% | [5]; at 11.0 µM 34% | [6]; at 1.2 µM -2% | [6]; at 3.7 µM 5% | [6]; at 11.0 µM 10% | [6]; at 33.0 µM 30% | [7]; at 1.2 µM -1% | [7]; at 3.7 µM -1% | [7]; at 11.0 µM 45% | [8]; at 1.2 µM -3% | [8]; at 3.7 µM -1% | [8]; [17] 28% | [8]; at 11.0 µM 59% | [9]; at 1.2 µM 2% | [9]; at 3.7 µM 0% | [9]; [17] -24% | [9]; at 11.0 µM 10% | [10]; at 1.2 µM -1% | [10]; at 3.7 µM 11% | [11]; [17] 14% | [12]; at 1.2 µM 1% | [12]; at 3.7 µM 9% | [12]; at 11.0 µM 44% | [13]; [17] 17% | [14]; at 1.2 µM -8% | [14]; at 3.7 µM -2% | [14]; [17] 62% | [14]; at 11.0 µM 55% | [15]; at 1.2 µM 0% | [15]; at 3.7 µM 4% | [15]; at 11.0 µM 34% | [1]; at 1.2 µM 8% | [1]; at 3.7 µM 1% | [1]; at 11.0 µM 47% | [2]; at 1.2 µM 1% | [2]; at 3.7 µM 2% | [2]; at 11.0 µM 55% | [3]; [17] -32% | [4]; at 1.2 µM -3% | [4]; at 3.7 µM 8% | [4]; at 11.0 µM 54%

COc1cc2cc3c4cc(OC)c(OC)cc4cc[n+]3c(C)c2cc1OC
active: [8]; [18] 92% | [9]; [17] 73% | [9]; [18] 83% | [14]; at 50.0 µM 79.8% | [3]; [18] 80%
inactive: [5]; at 1.2 µM -21% | [5]; at 3.7 µM -21% | [5]; at 11.0 µM -16% | [5]; at 33.0 µM -20% | [5]; at 100.0 µM -13% | [16]; at 1.2 µM -33% | [16]; at 3.7 µM -31% | [16]; at 11.0 µM -32% | [16]; at 33.0 µM -37% | [16]; at 100.0 µM -31% | [7]; at 1.2 µM -21% | [7]; at 3.7 µM -29% | [7]; at 11.0 µM -38% | [7]; at 33.0 µM -34% | [7]; at 100.0 µM -31% | [8]; at 1.2 µM 5% | [8]; at 3.7 µM 1% | [8]; [17] 59% | [8]; at 11.0 µM 3% | [8]; at 33.0 µM 10% | [8]; at 50.0 µM 51.4% | [8]; at 100.0 µM 7% | [9]; at 1.2 µM -13% | [9]; at 3.7 µM -11% | [9]; at 11.0 µM -7% | [9]; at 33.0 µM -16% | [9]; at 50.0 µM 6.05% | [9]; at 100.0 µM -5% | [10]; at 1.2 µM -27% | [10]; at 3.7 µM -22% | [10]; at 11.0 µM -31% | [10]; at 33.0 µM -26% | [10]; at 100.0 µM -27% | [11]; [17] -28% | [11]; [18] -6% | [11]; at 50.0 µM 36.6% | [12]; at 1.2 µM -22% | [12]; at 3.7 µM -35% | [12]; at 11.0 µM -28% | [12]; at 33.0 µM -39% | [12]; at 100.0 µM -5% | [13]; [17] 61% | [13]; [18] 26% | [13]; at 50.0 µM 15.2% | [14]; at 1.2 µM 0% | [14]; at 3.7 µM 12% | [14]; [17] 5% | [14]; at 11.0 µM 13% | [14]; at 33.0 µM 6% | [14]; [18] 19% | [14]; at 100.0 µM 9% | [15]; at 1.2 µM -30% | [15]; at 3.7 µM -28% | [15]; at 11.0 µM -35% | [15]; at 33.0 µM -31% | [15]; at 100.0 µM -22% | [1]; at 1.2 µM -34% | [1]; at 3.7 µM -28% | [1]; at 11.0 µM -35% | [1]; at 33.0 µM -39% | [1]; at 100.0 µM -49% | [2]; at 1.2 µM -19% | [2]; at 3.7 µM -17% | [2]; at 11.0 µM -28% | [2]; at 33.0 µM -27% | [2]; at 100.0 µM -11% | [3]; [17] 55% | [3]; at 50.0 µM -76.2% | [4]; at 1.2 µM -23% | [4]; at 3.7 µM -27% | [4]; at 11.0 µM -23% | [4]; at 33.0 µM -22% | [4]; at 100.0 µM -22%
